Reference: the supplement of paper PMC4022240
± gives the standard deviation.

What was measured:
Experiment in all cases: peptide microarray binding signal (635 nm), min-max normalized on array (fraction of array maximum); higher = stronger binding
Conditions in all cases: peptide region: H3 1-13
[1] = molecular target: T1, HaloTag-ATRX ADD domain (163-292)
T1 chain: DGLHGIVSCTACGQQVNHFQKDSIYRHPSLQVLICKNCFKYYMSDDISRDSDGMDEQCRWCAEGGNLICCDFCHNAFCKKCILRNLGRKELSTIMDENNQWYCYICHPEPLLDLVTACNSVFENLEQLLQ
Method: (§1)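 Histone 13-mer peptides were synthesized as cellulose conjugates with a C-terminal 20-atom PEG linker and printed in triplicate on nitrocellulose. The sequence given is the unmodified backbone; PTMs (Kme1/2/3, Kac, Sph/Tph, Rme/Rme2a/Rme2s, Rcit) are listed in the label and the 'peptide modifications' condition. Slides were probed at 4 °C for 1 h with biotin-labelled (HQ)5-HaloTag reader fusions (ATRX-ADD, ING2-PHD) then streptavidin-Alexa647, or with rabbit histone antibodies then anti-rabbit Alexa647. The mean 635 nm signal of the triplicate spots was scaled 0-1 between the lowest and highest values on each array.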

[2] = molecular target: HaloTag-ING2 PHD (mouse Ing2 200-280)
Method: as §1

[3] = molecular target: anti-H3K4me3 antibody ab8580
Method: as §1

[4] = molecular target: anti-H3K9me3 antibody ab8898
Method: as §1

[5] = peptide modifications: H3R2me2a, binder concentration: 1:2,000 dilution
[6] = peptide modifications: H3R2me2a, binder concentration: 1:10,000 dilution
[7] = peptide modifications: H3R2me2s H3K4me3, binder concentration: 1:2,000 dilution
[8] = peptide modifications: H3R2me2s H3K4me3, binder concentration: 1:10,000 dilution
[9] = peptide modifications: H3R2me2a H3K9me3, binder concentration: 1:2,000 dilution
[10] = peptide modifications: H3R2me2a H3K9me3, binder concentration: 1:10,000 dilution
[11] = peptide modifications: H3R2me2s H3T3ph, binder concentration: 1:2,000 dilution
[12] = peptide modifications: H3R2me2s H3T3ph, binder concentration: 1:10,000 dilution
[13] = peptide modifications: H3R2me2s H3K4me1, binder concentration: 1:2,000 dilution
[14] = peptide modifications: H3R2me2s H3K4me1, binder concentration: 1:10,000 dilution
[15] = peptide modifications: H3R8cit H3K9ac, binder concentration: 1:2,000 dilution
[16] = peptide modifications: H3R8cit H3K9ac, binder concentration: 1:10,000 dilution
[17] = peptide modifications: H3R8cit H3K9me2, binder concentration: 1:2,000 dilution
[18] = peptide modifications: H3R8cit H3K9me2, binder concentration: 1:10,000 dilution
[19] = peptide modifications: H3R2me2s H3K4ac, binder concentration: 1:2,000 dilution
[20] = peptide modifications: H3R2me2s H3K4ac, binder concentration: 1:10,000 dilution
[21] = peptide modifications: H3R2me2s H3K9me1, binder concentration: 1:2,000 dilution
[22] = peptide modifications: H3R2me2s H3K9me1, binder concentration: 1:10,000 dilution
[23] = peptide modifications: H3R2me2s H3K4me2, binder concentration: 1:2,000 dilution
[24] = peptide modifications: H3R2me2s H3K4me2, binder concentration: 1:10,000 dilution

## ARTKQTARKSTGG [H3 1-13 A Rme2a T K Q T A R K S T G G]
[1]; peptide modifications: H3R2me2a, binder concentration: 50 nM
  peptide microarray binding signal: 0.0208 ± 0.00057
[1]; peptide modifications: H3R2me2a, binder concentration: 500 nM
  peptide microarray binding signal: 0.0355 ± 0.025
[2]; peptide modifications: H3R2me2a, binder concentration: 10 nM
  peptide microarray binding signal: 0.00889 ± 0.00042
[2]; peptide modifications: H3R2me2a, binder concentration: 100 nM
  peptide microarray binding signal: 0.0186 ± 0.0037
[3]; [5]
  peptide microarray binding signal: 0.0031 ± 0.00032
[3]; [6]
  peptide microarray binding signal: 0.0016 ± 7.1e-05
[4]; [5]
  peptide microarray binding signal: 0.00127 ± 7.4e-05
[4]; [6]
  peptide microarray binding signal: 0.000634

## ARTKQTARKSTGG [H3 1-13 A Rme2s T Kme3 Q T A R K S T G G]
[1]; peptide modifications: H3R2me2s H3K4me3, binder concentration: 50 nM
  peptide microarray binding signal: 0.00893 ± 9.3e-05
[1]; peptide modifications: H3R2me2s H3K4me3, binder concentration: 500 nM
  peptide microarray binding signal: 0.0273 ± 0.0066
[2]; peptide modifications: H3R2me2s H3K4me3, binder concentration: 10 nM
  peptide microarray binding signal: 0.0555 ± 0.0092
[2]; peptide modifications: H3R2me2s H3K4me3, binder concentration: 100 nM
  peptide microarray binding signal: 0.0641 ± 0.027
[3]; [7]
  peptide microarray binding signal: 0.674 ± 0.053
[3]; [8]
  peptide microarray binding signal: 0.326 ± 0.034
[4]; [7]
  peptide microarray binding signal: 0.228 ± 0.057
[4]; [8]
  peptide microarray binding signal: 0.113 ± 0.034

## ARTKQTARKSTGG [H3 1-13 A Rme2a T K Q T A R Kme3 S T G G]
[1]; peptide modifications: H3R2me2a H3K9me3, binder concentration: 50 nM
  peptide microarray binding signal: 0.553 ± 0.21
[1]; peptide modifications: H3R2me2a H3K9me3, binder concentration: 500 nM
  peptide microarray binding signal: 0.325 ± 0.0057
[2]; peptide modifications: H3R2me2a H3K9me3, binder concentration: 10 nM
  peptide microarray binding signal: 0.0188 ± 0.00063
[2]; peptide modifications: H3R2me2a H3K9me3, binder concentration: 100 nM
  peptide microarray binding signal: 0.0327 ± 0.0029
[3]; [9]
  peptide microarray binding signal: 0.0294 ± 0.003
[3]; [10]
  peptide microarray binding signal: 0.0254 ± 0.0048
[4]; [9]
  peptide microarray binding signal: 0.328 ± 0.013
[4]; [10]
  peptide microarray binding signal: 0.254 ± 0.069

## ARTKQTARKSTGG [H3 1-13 A Rme2s Tph K Q T A R K S T G G]
[1]; peptide modifications: H3R2me2s H3T3ph, binder concentration: 50 nM
  peptide microarray binding signal: 0.0063 ± 0.00015
[1]; peptide modifications: H3R2me2s H3T3ph, binder concentration: 500 nM
  peptide microarray binding signal: 0.0137 ± 0.00078
[2]; peptide modifications: H3R2me2s H3T3ph, binder concentration: 10 nM
  peptide microarray binding signal: 0.00424 ± 0.00025
[2]; peptide modifications: H3R2me2s H3T3ph, binder concentration: 100 nM
  peptide microarray binding signal: 0.0153 ± 0.003
[3]; [11]
  peptide microarray binding signal: 0.00264 ± 0.0012
[3]; [12]
  peptide microarray binding signal: 0.00228 ± 0.00028
[4]; [11]
  peptide microarray binding signal: 0.000982 ± 0.00014
[4]; [12]
  peptide microarray binding signal: 0.00075 ± 1.6e-05

## ARTKQTARKSTGG [H3 1-13 A Rme2s T Kme Q T A R K S T G G]
[1]; peptide modifications: H3R2me2s H3K4me1, binder concentration: 50 nM
  peptide microarray binding signal: 0.00815 ± 0.00038
[1]; peptide modifications: H3R2me2s H3K4me1, binder concentration: 500 nM
  peptide microarray binding signal: 0.0162 ± 0.0009
[2]; peptide modifications: H3R2me2s H3K4me1, binder concentration: 10 nM
  peptide microarray binding signal: 0.00573 ± 0.00037
[2]; peptide modifications: H3R2me2s H3K4me1, binder concentration: 100 nM
  peptide microarray binding signal: 0.0481 ± 0.011
[3]; [13]
  peptide microarray binding signal: 0.0368 ± 0.009
[3]; [14]
  peptide microarray binding signal: 0.0228 ± 0.00057
[4]; [13]
  peptide microarray binding signal: 0.00405 ± 0.0004
[4]; [14]
  peptide microarray binding signal: 0.00329 ± 0.00019

## ARTKQTARKSTGG [H3 1-13 A R T K Q T A Rcit Kac S T G G]
[1]; peptide modifications: H3R8cit H3K9ac, binder concentration: 50 nM
  peptide microarray binding signal: 0.00718 ± 9.2e-05
[1]; peptide modifications: H3R8cit H3K9ac, binder concentration: 500 nM
  peptide microarray binding signal: 0.0143 ± 0.00071
[2]; peptide modifications: H3R8cit H3K9ac, binder concentration: 10 nM
  peptide microarray binding signal: 0.0183 ± 0.0039
[2]; peptide modifications: H3R8cit H3K9ac, binder concentration: 100 nM
  peptide microarray binding signal: 0.031 ± 0.01
[3]; [15]
  peptide microarray binding signal: 0.0013 ± 3.1e-05
[3]; [16]
  peptide microarray binding signal: 0.002 ± 0.0002
[4]; [15]
  peptide microarray binding signal: 0.00239 ± 0.00033
[4]; [16]
  peptide microarray binding signal: 0.00208 ± 0.00016

## ARTKQTARKSTGG [H3 1-13 A R T K Q T A Rcit Kme2 S T G G]
[1]; peptide modifications: H3R8cit H3K9me2, binder concentration: 50 nM
  peptide microarray binding signal: 0.0517 ± 0.0042
[1]; peptide modifications: H3R8cit H3K9me2, binder concentration: 500 nM
  peptide microarray binding signal: 0.0992 ± 0.0018
[2]; peptide modifications: H3R8cit H3K9me2, binder concentration: 10 nM
  peptide microarray binding signal: 0.0235 ± 0.0016
[2]; peptide modifications: H3R8cit H3K9me2, binder concentration: 100 nM
  peptide microarray binding signal: 0.0428 ± 0.011
[3]; [17]
  peptide microarray binding signal: 0.00302 ± 0.00049
[3]; [18]
  peptide microarray binding signal: 0.00177 ± 5e-05
[4]; [17]
  peptide microarray binding signal: 0.00248 ± 0.00035
[4]; [18]
  peptide microarray binding signal: 0.00277 ± 8.7e-05

## ARTKQTARKSTGG [H3 1-13 A Rme2s T Kac Q T A R K S T G G]
[1]; peptide modifications: H3R2me2s H3K4ac, binder concentration: 50 nM
  peptide microarray binding signal: 0.0137 ± 0.00038
[1]; peptide modifications: H3R2me2s H3K4ac, binder concentration: 500 nM
  peptide microarray binding signal: 0.046 ± 0.0095
[2]; peptide modifications: H3R2me2s H3K4ac, binder concentration: 10 nM
  peptide microarray binding signal: 0.0299 ± 0.0078
[2]; peptide modifications: H3R2me2s H3K4ac, binder concentration: 100 nM
  peptide microarray binding signal: 0.0957 ± 0.0077
[3]; [19]
  peptide microarray binding signal: 0.00993 ± 0.0029
[3]; [20]
  peptide microarray binding signal: 0.00651 ± 0.00097
[4]; [19]
  peptide microarray binding signal: 0.0137 ± 0.0005
[4]; [20]
  peptide microarray binding signal: 0.00617 ± 0.00064

## ARTKQTARKSTGG [H3 1-13 A Rme2s T K Q T A R Kme S T G G]
[1]; peptide modifications: H3R2me2s H3K9me1, binder concentration: 50 nM
  peptide microarray binding signal: 0.0197 ± 0.00077
[1]; peptide modifications: H3R2me2s H3K9me1, binder concentration: 500 nM
  peptide microarray binding signal: 0.03 ± 0.0016
[2]; peptide modifications: H3R2me2s H3K9me1, binder concentration: 10 nM
  peptide microarray binding signal: 0.0236 ± 0.0023
[2]; peptide modifications: H3R2me2s H3K9me1, binder concentration: 100 nM
  peptide microarray binding signal: 0.0288 ± 0.00047
[3]; [21]
  peptide microarray binding signal: 0.0193 ± 0.003
[3]; [22]
  peptide microarray binding signal: 0.0216 ± 0.0013
[4]; [21]
  peptide microarray binding signal: 0.0154 ± 0.00086
[4]; [22]
  peptide microarray binding signal: 0.0152 ± 0.0011

## ARTKQTARKSTG [H3 1-13 A Rme2s T Kme2 Q T A R K S T G]
[1]; peptide modifications: H3R2me2s H3K4me2, binder concentration: 50 nM
  peptide microarray binding signal: 0.00476 ± 0.00032
[1]; peptide modifications: H3R2me2s H3K4me2, binder concentration: 500 nM
  peptide microarray binding signal: 0.00814 ± 0.00041
[2]; peptide modifications: H3R2me2s H3K4me2, binder concentration: 10 nM
  peptide microarray binding signal: 0.00967 ± 0.00038
[2]; peptide modifications: H3R2me2s H3K4me2, binder concentration: 100 nM
  peptide microarray binding signal: 0.0142 ± 0.0012
[3]; [23]
  peptide microarray binding signal: 0.0186 ± 0.0024
[3]; [24]
  peptide microarray binding signal: 0.01061 ± 5.4e-05
[4]; [23]
  peptide microarray binding signal: 0.00287 ± 0.00041
[4]; [24]
  peptide microarray binding signal: 0.00225 ± 0.00017
